Source: PubChem
Compounds with a hit are over-represented: about 4.8% of the library has one in this group of screens.
hcDAF12 agonist = activators of H. contortus DAF-12 nuclear receptor. activation, % at 6.8 µM. AID 652067. HEK293 hcDAF-12 lit1-tk-luc reporter, luminescence; 0% DMSO, 100% Δ7-dafachronic acid. 1.4% of 370,000 active;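 active = activation above the mean of all tested compounds plus 3 SD, cut at about 5.5% in these data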;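 also: 100% = response to 3 µM Δ7-dafachronic acid high control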
hgDAF-12 ag = hgDAF-12 agonism, primary luciferase screen | HEK293 GAL4-hgDAF12 UAS-luciferase reporter, agonist luminescence; normalized to butyrate control | activation, % at 6.8 µM | 1.8% of 370,000 active | AID 687014;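 active = activation above a cutoff set at the mean of all screened compounds plus 3 SD, cut at about 10% in these data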;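 also: 0% = DMSO wells and 100% = sodium butyrate wells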
DAX1 inh-1 = NR0B1 (DAX1) inhibition | P51843 | HEK293 Gal4-DAX1 luciferase reporter, luminescence | inhibition, % at 6.75 µM | 0.99% of 340,000 active | AID 504766;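 active = inhibition above the mean over all tested compounds plus 3 SD, cut at about 4.2% in these data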;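 also: 0% = DAX1-transfected cells with DMSO and 100% = empty-vector control cells with DMSO; inhibition shows as a rise in luminescence from relieved DAX1 repression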
Target sequence (P51843 207-470 limits assumed): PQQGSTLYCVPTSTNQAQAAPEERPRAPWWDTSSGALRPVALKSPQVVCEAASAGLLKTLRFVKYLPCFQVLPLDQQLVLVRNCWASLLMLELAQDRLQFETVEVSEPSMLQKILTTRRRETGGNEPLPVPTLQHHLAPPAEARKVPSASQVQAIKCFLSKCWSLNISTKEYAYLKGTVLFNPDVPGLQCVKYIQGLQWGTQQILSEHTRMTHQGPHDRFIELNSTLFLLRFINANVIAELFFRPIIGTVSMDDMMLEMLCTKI
SMARCA2 activ = activators of SMARCA2 function; 1% of 370,000 active; activation, % at 9.1 µM; MG213 cells, MMTV-luciferase reporter, dexamethasone, overnight; in the data active = activation above about 7.8%;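 also: 0% = vehicle wells and 100% = reference activator wells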
ssDAF-12 act = activators of S. stercoralis DAF-12 nuclear receptor; HEK293 ssDAF-12/GRIP1 lit1-tk-luc reporter, luminescence; % of 3 µM dafachronic acid response; 1% of 370,000 active; activation, % at 6.8 µM;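 active = activation above the mean over all tested compounds plus 3 SD, cut at about 0.9% in these data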;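 also: 0% = DMSO-only wells and 100% = 3 µM delta7-dafachronic acid wells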
DAX1 inh-2 = blocks DAX1 repression of SF-1 activated StAR promoter; HEK293T StAR-luciferase reporter, SF-1/DAX-1 repression relief; inhibition, % at 6.8 µM; 1.1% of 370,000 active; AID 652010;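 active = inhibition above the mean over all tested compounds plus 3 SD, cut at about 3.6% in these data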;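 also: 0% = DAX-1 cells with DMSO and 100% = cells lacking DAX-1 with DMSO; higher inhibition means more luminescence from relief of DAX-1 repression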
DAX1 conf = confirmation of human DAX1 (NR0B1) inhibitors; shares compounds with DAX1 inh-2; HEK293T StAR-promoter luciferase reporter, SF-1/DAX-1 repression; inhibition, % at 6.8 µM; 87% of 2,400 active; AID 652134;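 active = inhibition above the average of every tested compound plus 3 SD, cut at about 3.8% in these data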;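 also: 0% = DAX-1 cells with DMSO and 100% = no DAX-1 control cells with DMSO; active compounds raise luminescence by relieving repression of the StAR reporter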
Target sequence (P51843 whole entry, looked up): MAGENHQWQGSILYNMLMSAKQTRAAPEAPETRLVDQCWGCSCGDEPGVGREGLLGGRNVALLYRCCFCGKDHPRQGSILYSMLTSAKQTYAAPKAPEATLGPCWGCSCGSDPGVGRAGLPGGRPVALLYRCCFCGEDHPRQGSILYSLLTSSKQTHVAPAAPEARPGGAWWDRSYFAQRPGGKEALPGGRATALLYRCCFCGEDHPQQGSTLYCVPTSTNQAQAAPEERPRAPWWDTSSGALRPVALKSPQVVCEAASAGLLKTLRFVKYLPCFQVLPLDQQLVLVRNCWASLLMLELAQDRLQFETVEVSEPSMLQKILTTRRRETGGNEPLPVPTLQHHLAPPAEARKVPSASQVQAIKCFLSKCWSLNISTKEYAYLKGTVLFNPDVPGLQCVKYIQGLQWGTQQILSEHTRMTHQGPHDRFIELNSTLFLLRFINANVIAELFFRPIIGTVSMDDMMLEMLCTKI
SF1 mutant ctr = counter-screen for DAX1 inhibitors: nonselective inhibitors with SF-1 AF2 mutant; 78% of 2,400 active; shares compounds with DAX1 inh-2; inhibition, % at 6.8 µM; HEK293 StAR-luciferase, luminescence; AID 652136;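 active = inhibition above the mean of all tested compounds plus 3 SD, cut at about 3% in these data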;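 also: 0% = DAX-1 transfected cells with DMSO and 100% = cells without DAX-1 with DMSO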
SMARCA2 act conf = confirmation of SMARCA2 (BRM) function activators | activation, % at 9.1 µM | 30% of 3,500 active | MG213 cells, MMTV-luciferase with dexamethasone, luminescence, overnight; MG213 cells expressing E1A, Rb sequestered; DMSO wells 0%, reference activator 100% | shares compounds with SMARCA2 activ | AID 652260;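 active = activation above its plate's cutoff, the mean activation of tested wells plus 3 SD, cut at about 7.9% in these data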
GAL4-VP16 Luc = activates GAL4-VP16 luciferase, flagging SMARCA2 activator hits | shares compounds with SMARCA2 activ | HEK293 GAL4-VP16 pG5luc reporter, luciferase luminescence; scaled: DMSO wells 0%, SAHA wells 100% | activation, % at 9.1 µM | 41% of 3,500 active | AID 686939;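 active = activation above the solvent-only control well mean plus 3 SD, averaged across control plates, cut at about 5.2% in these data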
LXR ag = LXR-beta agonism as hcDAF-12 counter-screen; shares compounds with hcDAF12 agonist; HEK293 Gal4-LXR tk-luc reporter, luminescence, 24 h; normalized: DMSO 0%, positive control 100%; activation, % at 6.8 µM; 3,400 tested, under 10 active; AID 743027;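 active = mean percent activation of the reporter above a cutoff set as the average over tested compounds plus their standard deviation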
hcDAF12 ag = confirmation of H. contortus DAF-12 agonists; shares compounds with hcDAF12 agonist; 61% of 3,400 active; HEK293 hcDAF-12 lit1-tk-luc reporter, luminescence; % of Δ7-dafachronic acid response; activation, % at 6.8 µM;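 active = mean activation across triplicate tests above the threshold derived from the earlier primary screen, cut at about 5.5% in these data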;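 also: 0% = DMSO only wells and 100% = 3 µM Δ7-dafachronic acid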
* = called active by the depositor; . = not tested or not shown; ! = not confirmed by another sample.

SMILES | hcDAF12 agonist | hgDAF-12 ag | DAX1 inh-1 | SMARCA2 activ | ssDAF-12 act | DAX1 inh-2 | DAX1 conf | SF1 mutant ctr | LXR ag | hcDAF12 ag | others
COc1ccc(/C=C/C(=O)NC(=S)Nc2cc([N+](=O)[O-])ccc2O)cc1OC | -1.7 | 4.1 | 0.2 | -2.2 | -2.0 | 2.1 | . | . | . | .
O=C(c1ccco1)N(Cc1cccnc1)C(c1ccccc1)c1nc2ccccc2[nH]1 (centres undefined) | 1.8 | 7.7 | . | 8.6* | -0.2 | 6.0* | 3.8* | 3.1* | . | . | SMARCA2 act conf=11.0*;GAL4-VP16 Luc=6.1*
COc1ccc(CCC(=O)OCC(=O)N(CC(C)C)c2c(N)n(Cc3ccccc3)c(=O)[nH]c2=O)cc1 | 0.0 | 3.4 | -0.3 | -2.4 | -1.2 | 0.6 | . | . | . | .
CCN(CC)S(=O)(=O)c1ccc(Cl)c(NC(=O)COC(=O)c2nc3nc(C)cc(C)n3n2)c1 | -0.1 | 4.7 | -0.8 | 0.3 | -1.4 | 1.7 | . | . | . | .
CCOC(=O)C1CCCN(C(=O)CCc2nnc(-c3ccc(C(C)=O)s3)o2)C1 (centres undefined) | 6.8* | 12.9* | 3.7 | 2.2 | -0.1 | 5.5* | 5.8* | 5.9* | 0.8 | 6.1*
O=C(O)c1cc(N/N=C/C(Cl)=C/c2ccccc2)ccc1Cl | 11.1* | 28.1* | -3.8 | 7.2 | 2.2* | 13.4* | 21.9* | 12.3* | 1.9 | 12.9*
Cc1onc(-c2ccccc2)c1C(=O)OCC(=O)c1ccccc1 | -1.4 | 1.1 | -0.5 | 0.2 | -1.0 | 0.0 | . | . | . | .
CC(C)NC(=O)NC(=O)COc1ccc(Br)cc1Br | 7.5* | 11.7* | 1.6 | 5.5 | 0.4 | 6.3* | 16.6* | 6.7* | 1.7 | 6.0*
Cc1cccc(OCCn2c(=O)n(C)c3ccccc32)c1 | 3.1 | 12.7* | 3.0 | 8.9* | -0.8 | 5.8* | 7.2* | 4.3* | . | . | SMARCA2 act conf=18.8*;GAL4-VP16 Luc=12.2*
Cc1ccccc1/C=N/NC(=O)c1sccc1C | 12.1* | 27.1* | 2.4 | 0.8 | 2.0* | 6.2* | 14.9* | 10.2* | 1.1 | 4.8
COc1cccc(-c2nc(-c3cccs3)no2)c1 | 14.6* | 25.8* | 3.1 | 6.8 | 4.0* | 5.3* | 16.7* | 10.7* | 1.9 | 16.2*
O=C(Nc1ccc(Cl)cc1)Nc1ccc2c(c1)OCO2 | 5.7* | 12.5* | 1.4 | 9.0* | 0.0 | 6.4* | 8.7* | 6.6* | . | . | SMARCA2 act conf=2.6;GAL4-VP16 Luc=11.2*
O=C(Nc1cc(Cl)ccc1Oc1ccccc1)c1ccc(F)cc1 | -1.7 | -3.2 | 0.1 | -3.3 | -1.7 | -0.7 | . | . | . | .
COc1ccc(NC(=O)c2[nH]c(C)c(C(C)=O)c2C)cc1 | 10.9* | 11.4* | 0.5 | 2.0 | 1.7* | 4.7* | 6.5* | 6.8* | 0.7 | 10.2*
Cc1ccc2nc(-c3ccc(F)cc3)c(Cc3cccc(Cl)c3)n2c1 | 2.9 | 9.0 | . | 12.8* | 0.0 | 9.6* | 7.5* | 4.3* | . | . | SMARCA2 act conf=7.3;GAL4-VP16 Luc=7.3*
Cc1[nH]c2ccc(C(=O)N3CCCCC3)cc2c1C | 1.6 | 11.3* | 2.9 | 10.8* | 0.7 | 6.3* | 9.5* | 3.6* | . | . | SMARCA2 act conf=4.8;GAL4-VP16 Luc=9.4*
CC1(c2ccc(Cl)cc2Cl)NC(=O)N(CC(=O)NCCC2=CCCCC2)C1=O (centres undefined) | 1.0 | -2.3 | 1.0 | -4.2 | -0.8 | -3.3 | . | . | . | .
COc1cc(Cl)ccc1OCc1cc(C(=O)N2CCCCCCC2)no1 | 0.9 | 3.2 | -0.2 | -1.8 | -0.5 | 1.0 | . | . | . | .
Clc1ccccc1CSc1cnnc2ccccc12 | 1.9 | 5.6 | 1.3 | 9.0* | -0.9 | 5.3* | 3.2 | 1.5 | . | . | SMARCA2 act conf=0.9;GAL4-VP16 Luc=4.5
COc1ccc(C(=O)C[n+]2cccc3cc(OC)ccc32)cc1 | -1.1 | -3.4 | -1.2 | -3.2 | -1.9 | -0.3 | . | . | . | .
C/C(=N/NC(=O)c1ccco1)c1ccc(NC(=O)c2ccc(Br)o2)cc1 | 3.6 | 8.5 | 0.4 | 9.5* | -0.6 | 5.9* | 3.0 | 2.3 | . | . | SMARCA2 act conf=1.7;GAL4-VP16 Luc=9.7*
Cc1occc1C(=O)N/N=C/c1ccc[nH]1 | 2.5 | 10.8* | 2.2 | 8.2* | 0.0 | 5.2* | 2.5 | 0.9 | . | . | SMARCA2 act conf=2.7;GAL4-VP16 Luc=1.5
O=C(/C=C/Nc1cccc(O)c1)c1ccccc1 | 7.0* | 7.0 | -2.0 | 8.1* | -0.2 | 6.6* | 12.5* | 6.0* | 2.0 | 12.6* | SMARCA2 act conf=6.4;GAL4-VP16 Luc=8.1*
N/C(=N\OC(=O)CCCOc1ccc(Cl)cc1Cl)c1ccccn1 | 0.1 | -0.5 | -0.3 | -3.5 | -1.6 | 0.8 | . | . | . | .
CSc1nnc(-c2ccc([N+](=O)[O-])cc2)o1 | -1.4 | 3.2 | 2.2 | -3.1 | -1.3 | 0.0 | . | . | . | .
SMILES | hcDAF12 agonist | hgDAF-12 ag | DAX1 inh-1 | SMARCA2 activ | ssDAF-12 act | DAX1 inh-2 | DAX1 conf | SF1 mutant ctr | LXR ag | hcDAF12 ag | others
Cc1cc(C(=O)N(C)Cc2ccc(Br)cc2)no1 | -0.4 | -0.2 | 0.5 | -9.3 | -0.5 | 0.1 | . | . | . | .
COc1ccc(S(=O)(=O)n2ccnc2C)c(C)c1C | -1.6 | -0.1 | 3.2 | -0.3 | -1.3 | -0.1 | . | . | . | .
CCCN1CNc2c(c(=O)[nH]c(=S)n2-c2ccc(Cl)cc2)C1 | 0.0 | -2.6 | 1.2 | 2.6 | -1.1 | 2.6 | . | . | . | .
CCN1CCN(c2ccc(S(=O)(=O)N3CCCCC3)cc2NC(=O)c2ccc(F)cc2)CC1 | 0.2 | 5.0 | 1.6 | -3.0 | -0.5 | -0.2 | . | . | . | .
Cc1ccc(C(=O)Oc2oc(-c3ccco3)nc2C=Nc2ccc(Cl)cc2)cc1 | 8.3* | 9.4 | 0.3 | 8.0* | 0.6 | 4.6* | 7.9* | 4.7* | 0.9 | 3.2 | SMARCA2 act conf=1.6;GAL4-VP16 Luc=20.3*
c1ccc(-c2cn3c4c(sc3n2)CCCC4)cc1 | 8.5* | 4.8 | -2.9 | -0.9 | 0.2 | 6.2*! | 10.0* | 1.5 | 1.5 | 18.8*
Cc1ccsc1C(=O)N/N=C/c1ccc2c(c1)OCO2 | 9.1* | 14.8* | -0.4 | 3.2 | 0.5 | 7.7* | 15.0* | 9.4* | 1.6 | 6.6*
